From PubChem BioAssay come the findings set out here.

Experiment [1] can be described thus: inhibitors of TNFa-induced NFkB p65 translocation, primary screen, imaging, HUVEC, MLSMR starter and 10KST1 sets (AID 438;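 active = inhibition above 20% together with a positive visual image hit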;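 note: compound added about 3h40 before a 20 min TNFalpha stimulation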;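 for inhibition: signal is the nuclear over cytoplasmic p65 intensity ratio per well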). To be noted: HUVEC TNFa-induced p65 nuclear translocation; cell count: measured here: nuclei count (cytotoxicity indicator), at 2.08 µM; inhibition: at 2 µM, stronger effect = higher value, 0% TNFa-plus-vehicle, 100% no-TNFa wells.
Experiment [2] can be described thus: inhibitors of mutant huntingtin aggregation, primary screen, imaging, exon1htt(103Q)mCFP cells, high-content imaging (AID 483;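 active = visual image review flags a hit and inhibition of aggregation exceeds 20%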;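 note: compound exposure lasted 3 days before fixation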;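 for nuclei count: percent of the per-plate median nuclei count of sample wells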). The conditions noted are these: exon1htt(103Q)mCFP cell line, aggregate imaging, at 2 µM; inhibition of aggregation: stronger effect = higher value; nuclei count: measured here: cell count, toxicity.
A short description of experiment [3]: inhibitors of E-selectin induction by TNFa, primary screen, imaging, HUVEC, immunofluorescence, MLSMR starter and 10KST1 sets (AID 487;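 active = visually confirmed hit in the image check and inhibition above 20%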;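 for inhibition: signal is fraction of cell area covered by stained E-selectin grains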;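 for nuclei count: 100% = median nuclei count of all wells on the same plate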). To be noted: HUVEC TNFalpha-induced E-selectin immunofluorescence imaging, at 2 µM; inhibition: stronger effect = higher value; nuclei count: measured here: cell number, toxicity.
The nature of experiment [4]: DUSP6 inhibitors restoring Erk phosphorylation by chemical complementation, primary imaging in DUSP6-transfected HeLa (AID 609;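 active = compounds giving at least 50% inhibition in the cell-based MKP-3 phosphatase rescue imaging test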;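 for inhibition: phospho-Erk level distribution per well compared with pooled transfected vehicle control wells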). The conditions noted are these: HeLa MKP-3 transfected, phospho-Erk imaging KS statistic, at 10 µM, cells stimulated with TPA for 15 min.
Experiment [5] has as its target Dual specificity protein phosphatase 6 (Homo sapiens) (UniProt Q16828). The experiment is described as above. The conditions noted are these: HeLa MKP-3 transfected, phospho-Erk imaging KS statistic; at 10 µM; stronger effect = higher value; cells stimulated with TPA for 15 min.
Experiment [6] deals with Voltage-gated potassium channel subunit beta-2 (Rattus norvegicus) (UniProt P62483). As to the kind of experiment: KvBeta enzyme negative modulators, primary screen, biochemical, NADPH fluorescence (AID 622;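 active = fluorescence slope higher than the sample average by over 3 SD, cut at about -0.22 in these data, passing the limit was not always enough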;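 note: slope of raw intensity against log time taken from 70 to 1610 s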). The conditions noted are these: recombinant KvBeta, 4-cyanobenzaldehyde reduction, at 10 µM, stronger effect = higher value.
Sequence of Voltage-gated potassium channel subunit beta-2 (Rattus norvegicus) (P62483 whole entry, looked up): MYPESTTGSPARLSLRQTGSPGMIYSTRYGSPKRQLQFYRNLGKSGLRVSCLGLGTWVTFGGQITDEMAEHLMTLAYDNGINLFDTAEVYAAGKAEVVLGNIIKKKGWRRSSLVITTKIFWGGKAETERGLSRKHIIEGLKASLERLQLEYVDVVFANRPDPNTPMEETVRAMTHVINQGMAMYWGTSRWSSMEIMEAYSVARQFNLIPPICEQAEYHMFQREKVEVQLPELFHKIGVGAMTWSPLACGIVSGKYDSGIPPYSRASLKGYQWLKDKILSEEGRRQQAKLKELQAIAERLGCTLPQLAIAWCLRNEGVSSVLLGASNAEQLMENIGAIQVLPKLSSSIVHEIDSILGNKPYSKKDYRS
The target is the same in experiment [7]. As to the kind of experiment: KvBeta positive modulators, primary screen, biochemical, NADPH fluorescence (AID 623;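 active = NADPH fluorescence slope more negative than the mean of all samples by about 3 SD, 99.7% confidence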;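 note: fluorescence intensity change per second fitted from 20 to 320 s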). To be noted: Recombinant KvBeta, NADPH fluorescence decrease slope, 10 min; at 10 µM; stronger effect = lower value.
The target in experiment [8] is Alpha-2C adrenergic receptor (Homo sapiens) (UniProt P18825). As to the kind of experiment: modulators of alpha2C/GIRK thallium flux, primary screen, cell-based, HEK293 alpha2C/GIRK1/2 (AID 624;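 active = fluorescence slope after compound addition differing from the mean of all screened samples at 99.7% confidence, in either direction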;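 note: slope of fluorescence ratio to pre-addition baseline per second over 15 to 24 s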). The conditions noted are these: thallium flux BTC fluorescence, at 10 µM, actives lie on both sides.
Sequence of Alpha-2C adrenergic receptor (Homo sapiens) (P18825 whole entry, looked up): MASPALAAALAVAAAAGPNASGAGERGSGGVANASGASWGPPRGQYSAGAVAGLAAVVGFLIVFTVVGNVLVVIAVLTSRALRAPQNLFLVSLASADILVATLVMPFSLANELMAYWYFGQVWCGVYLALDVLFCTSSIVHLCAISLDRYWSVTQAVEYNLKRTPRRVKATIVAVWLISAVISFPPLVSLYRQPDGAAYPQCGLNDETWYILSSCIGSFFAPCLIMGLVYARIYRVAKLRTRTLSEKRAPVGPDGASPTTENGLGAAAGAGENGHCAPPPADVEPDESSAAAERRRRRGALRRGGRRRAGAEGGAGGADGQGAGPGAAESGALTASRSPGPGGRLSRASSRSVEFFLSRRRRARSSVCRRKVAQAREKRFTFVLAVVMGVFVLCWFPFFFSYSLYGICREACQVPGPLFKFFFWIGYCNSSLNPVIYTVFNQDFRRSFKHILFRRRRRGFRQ
Experiment [9] can be described thus: inhibitors of Chlamydomonas gravitaxis, primary screen, whole organism, Chlamydomonas reinhardtii, WT vs cilia-less mutant, absorbance, 96-well (AID 463189).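 Note: 0% = wild type cc124 cells in DMSO and 100% = ciliumless bld1 mutant cells.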 The conditions noted are these: OD600 absorbance, 2 days, at 10 µM, stronger effect = higher value.
A short description of experiment [10]: inhibitors of Sendai virus-induced IRF3 signaling, primary screen, TLR/RLR signaling modifier project, cell-based, Sendai virus stimulus, luciferase, 10K MLSCN set (AID 602276;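 active = inhibition at or above 50% at 10 µM; inactive = inhibition below 50%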;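 note: firefly luciferase from ISG56 promoter only with Renilla not read in this screen; 0% = Sendai virus plus DMSO and 100% = medium plus DMSO without virus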). To be noted: HEK293 RL24 IRF3 luciferase reporter, at 10 µM, stronger effect = higher value. In general terms: Reporter assays use an easily measured gene product as a stand-in for the process of interest.

Experiment [11] in a line: inhibitors of poly I:C-induced TLR3 signaling, primary screen, cell-based, poly I:C stimulus, luciferase, 10K MLSCN set (AID 602277;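 active = inhibition of the reporter signal at or above 50%; inactive = inhibition below 50%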). To be noted: HEK293-TLR3 RL24 IRF3 luciferase reporter, at 10 µM, stronger effect = higher value.
For experiment [12], the target named is Muscarinic acetylcholine receptor M4 (Homo sapiens) (UniProt P08173). As to the kind of experiment: compounds altering M4/GIRK thallium flux, either direction, primary screen, M4 allosteric agonist project, cell-based, HEK293 M4/GIRK, BTC-AM (AID 625;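 active = fluorescence slope after compound addition differing from the mean of all tested samples at 99.7% confidence, mostly higher but some lower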;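 note: thallium influx through GIRK channels coupled to M4 in HEK293 cells with BTC-AM dye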). The conditions noted are these: at 10 µM, actives lie on both sides.
Sequence of Muscarinic acetylcholine receptor M4 (Homo sapiens) (P08173 whole entry, looked up): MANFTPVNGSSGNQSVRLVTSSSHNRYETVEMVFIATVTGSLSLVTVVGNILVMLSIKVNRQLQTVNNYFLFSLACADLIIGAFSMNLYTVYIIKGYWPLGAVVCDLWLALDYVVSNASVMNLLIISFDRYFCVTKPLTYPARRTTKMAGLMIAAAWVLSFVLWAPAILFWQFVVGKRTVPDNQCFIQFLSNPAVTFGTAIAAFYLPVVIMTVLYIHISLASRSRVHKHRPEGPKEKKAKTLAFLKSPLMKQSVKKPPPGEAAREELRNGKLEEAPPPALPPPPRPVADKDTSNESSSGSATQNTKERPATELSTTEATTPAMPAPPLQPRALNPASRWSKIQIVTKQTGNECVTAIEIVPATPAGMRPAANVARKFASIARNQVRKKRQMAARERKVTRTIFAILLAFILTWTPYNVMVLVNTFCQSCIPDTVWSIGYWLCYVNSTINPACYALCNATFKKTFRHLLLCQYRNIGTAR
Experiment [13] in a line: inhibitors of larval lipid processing in zebrafish, primary screen, whole organism, PED6 fluorescence, gall bladder and intestine (AID 686;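 active = a full or partial loss of lipid-probe fluorescence in the fish gall bladder, intestine or both, judged by eye; inactive = no fluorescence loss, or compound toxic to the fish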;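 note: larvae 5 to 7 days old with five fish per well; signal comes from phospholipase A2 cleavage of quenched PED6 carried via bile; overnight exposure to compound and PED6 before scoring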). To be noted: Zebrafish larvae PED6 lipid processing, fluorescence scoring; screened at 20 µM (by protocol).
Setting [14] is: measured here: cell density z-score.
Where [15] appears, read: measured here: nuclear c-Myc green intensity z-score.
Where [16] appears, read: measured here: nuclear pErk red intensity z-score, stronger effect = higher value.

Several values for one entry are separate records, joined by “and”; a condition that tells them apart may be missing. Equal values may be shown once. Activity calls are given as the source filed them.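 Rule for the calls, unless noted: active = inhibition at or above 50% relative to wild type and mutant plate controls; inactive = inhibition below 50%.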

Sequence of Dual specificity protein phosphatase 6 (Homo sapiens) (Q16828 whole entry, looked up): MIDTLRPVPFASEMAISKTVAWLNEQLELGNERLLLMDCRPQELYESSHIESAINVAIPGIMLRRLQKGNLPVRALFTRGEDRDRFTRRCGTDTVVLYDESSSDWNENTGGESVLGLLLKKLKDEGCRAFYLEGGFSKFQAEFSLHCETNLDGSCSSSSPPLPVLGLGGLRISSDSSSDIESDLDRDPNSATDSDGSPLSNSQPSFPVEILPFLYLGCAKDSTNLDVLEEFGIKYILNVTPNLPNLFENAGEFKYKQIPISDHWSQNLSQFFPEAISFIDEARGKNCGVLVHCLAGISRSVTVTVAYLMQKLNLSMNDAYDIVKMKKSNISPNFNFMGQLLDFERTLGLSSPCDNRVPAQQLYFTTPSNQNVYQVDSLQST

For the compound `CCO/C([O-])=N/c1c[n+](N2CCOCC2)no1`, the cell count in experiment [1] is 669. In addition, the inhibition (usually the drop in the measured response relative to a control, in per cent) is 9.9% (inactive) in experiment [1]; -28.6% (inactive) in [3]; 16.8% (inactive) in [5]; 2.9% (inactive) and 18.7% (inactive) in experiment [9]; -10.8% (inactive) in [10]; -12.7% (inactive) in experiment [11]. Also, the inhibition of aggregation in experiment [2] is -18.2% (inactive). For the same compound, the nuclei count in experiment [2] is 97.5%; in [3], 122%. Further, the z-score in [4] (setting [14]) is -0.87; in [4] (setting [15]), -0.27; in [4] (setting [16]), -1.04. In addition, the fluorescence slope in experiment [6] is -0.482 (inactive). Besides, the NADPH fluorescence slope in experiment [7] was -6e-05 (inactive). Moreover, in [8], the slope is 0.00537 (inactive).
On to `Cc1cc(N2C(=O)C(=O)/C(=C(/O)c3ccc(F)cc3)C2c2ccc(F)cc2)no1` (configuration not stated), for which the cell count in experiment [1] was 430. In addition, the inhibition in experiment [1] is -7.1% (inactive); in experiment [3], -108% (inactive); in experiment [5], 1.04% (inactive); in [9], 0.694% (inactive); in experiment [10] it was 14.8% (inactive); in experiment [11] it was 7.49% (inactive). Besides, in [2], the inhibition of aggregation was 10.1% (inactive). The values for the nuclei count in [2] and in experiment [3] were 60.9% and 122%, respectively. Further, the z-score in experiment [4] (setting [14]) is -1.41; in experiment [4] (setting [15]), 1.25; in experiment [4] (setting [16]), 1.07. The fluorescence slope in [6] was -0.407 (inactive); in [12] it was 0.0056 (inactive). In experiment [7], the NADPH fluorescence slope was -3.1e-05 (inactive). Also, in [8], the slope was 0.00571 (inactive). Also, the outcome in experiment [13] was inactive.
Consider `C1CNCCNCCNCCN1`, for which the cell count in [1] amounted to 566. In addition, the inhibition in experiment [1] is -6.4% (inactive); in [3], -31.7% (inactive); in experiment [5], 10.2% (inactive); in [9], 1.09% (inactive); in [10] it was 13.2% (inactive); in experiment [11] it was 41.9% (inactive). Further, the inhibition of aggregation in experiment [2] was 12.4% (inactive). Moreover, the nuclei count in experiment [2] came to 109%; in [3], 105%. Moreover, the z-score in [4] (setting [14]) was -1.12; in experiment [4] (setting [15]), -0.574; in experiment [4] (setting [16]), 0.0503. Moreover, the fluorescence slope in experiment [6] is -0.481 (inactive). Further, the NADPH fluorescence slope in [7] was -4.4e-05 (inactive). Moreover, the slope in experiment [8] was 0.00519 (inactive).
With `CCN(CC)CCN1C(=O)C(O)=C(C(=O)c2ccco2)C1c1ccccn1` (configuration not stated), in [1], the cell count was 439. In addition, the inhibition is -6.3% (inactive) in experiment [1]; -87.6% (inactive) in experiment [3]; 3.5% (inactive) in experiment [5]; 14.9% (inactive) in [9]; 15.6% (inactive) in experiment [10]; 18.9% (inactive) in experiment [11]. The inhibition of aggregation in [2] is 16.5% (inactive). For the same compound, the nuclei count in experiment [2] worked out at 89.2%; in experiment [3], 123%. Also, the figures for the z-score in experiment [4] (setting [14]), in [4] (setting [15]) and in experiment [4] (setting [16]) were 0.101, -1.41 and 0.388, respectively. In addition, the fluorescence slope in experiment [6] was -0.431 (inactive). Moreover, in experiment [7], the NADPH fluorescence slope is -0.000163 (inactive). Besides, the slope in [8] was 0.005 (inactive).
For `Cc1nnc(NCc2n[nH]c(=O)c3ccccc23)c2ccccc12`, the cell count in [1] amounted to 459. The inhibition was -4.7% (inactive) in [1]; -23.8% (inactive) in experiment [3]; 7.21% (inactive) in experiment [5]; -15.8% (inactive) in experiment [9]; 4.22% (inactive) in experiment [10]; -7.48% (inactive) in experiment [11]. Moreover, the inhibition of aggregation in experiment [2] was -19.6% (inactive). In addition, the nuclei count in experiment [2] was determined as 51.5%; in experiment [3] it was 118%. For the same compound, the figures for the z-score in experiment [4] (setting [14]), in [4] (setting [15]) and in experiment [4] (setting [16]) were -2.3, 1.26 and 1.58, respectively. The fluorescence slope is -0.502 (inactive) in [6] and 0.0052 (inactive) in [12]. For the same compound, in [7], the NADPH fluorescence slope is -0.000115 (inactive). For the same compound, the slope in [8] was 0.00499 (inactive). In addition, the compound was classed as inactive in experiment [13].
As to `Cc1ccc(-c2nnc(-c3cccc(Br)c3)o2)cc1`, the cell count in [1] is 512. The inhibition in experiment [1] is -1.8% (inactive); in experiment [3], -41.7% (inactive); in experiment [5] it was -15.1% (inactive); in experiment [9], 8.63% (inactive); in experiment [10], -18% (inactive); in experiment [11], -64% (inactive). Besides, the inhibition of aggregation in experiment [2] is -23.2% (inactive). Moreover, the nuclei count is 96.1% in experiment [2] and 126% in [3]. For the same compound, the z-score in experiment [4] (setting [14]) was found to be 0.516; in experiment [4] (setting [15]), 0.261; in experiment [4] (setting [16]), 0.911. For the same compound, the fluorescence slope in experiment [6] is -0.487 (inactive); in experiment [12], 0.00652 (inactive). For the same compound, in experiment [7], the NADPH fluorescence slope was -9.8e-05 (inactive). For the same compound, in experiment [8], the slope is 0.00623 (inactive). For the same compound, in experiment [13], the call was inactive.
Take `O=C(CCCN1C(=O)c2ccccc2C1=O)N1CCC(c2ccccc2)C1` (configuration not stated): in experiment [1], the cell count amounted to 452. The inhibition in experiment [1] is -8.4% (inactive); in [3], -109% (inactive); in experiment [5], -3.5% (inactive); in experiment [9] it was 10.2% (inactive); in experiment [10] it was 10.8% (inactive); in experiment [11], -11.3% (inactive). Moreover, the inhibition of aggregation in experiment [2] is -32.2% (inactive). Also, the nuclei count in experiment [2] was 61.9%; in [3] it was 123%. In addition, the z-score was 1.18 in experiment [4] (setting [14]), -1.65 in experiment [4] (setting [15]) and 0.457 in experiment [4] (setting [16]). Moreover, the fluorescence slope in experiment [6] is -0.453 (inactive). Also, the NADPH fluorescence slope in [7] was -7.2e-05 (inactive). The slope in experiment [8] was 0.00674 (inactive).
On to `O=C(Nc1nccs1)NC(C(F)(F)F)C(F)(F)F`, for which, in experiment [1], the cell count amounted to 620. Also, the inhibition in experiment [1] is 10.3% (inactive); in experiment [3] it was 14.4% (inactive); in [5] it was 3.49% (inactive); in experiment [9] it was 28.7% (inactive); in experiment [10] it was 22.5% (inactive); in experiment [11], 33.5% (inactive). Moreover, the inhibition of aggregation in experiment [2] is -10.4% (inactive). Further, the figures for the nuclei count in experiment [2] and in [3] were 101% and 95.3%, respectively. The figures for the z-score in [4] (setting [14]), in experiment [4] (setting [15]) and in experiment [4] (setting [16]) were 0.47, -0.00766 and -0.375, respectively. Besides, the fluorescence slope in [6] is -0.522 (inactive); in experiment [12] it was 0.00652 (inactive). The NADPH fluorescence slope in [7] is -4.1e-05 (inactive). Further, in [8], the slope was 0.00624 (inactive). The outcome in experiment [13] was inactive.
With `Cc1ccc(S(=O)(=O)NC(=O)NN2CCCCCC2)cc1`, the cell count in [1] was 604. Further, the inhibition in [1] was -5.1% (inactive); in experiment [3] it was -81.9% (inactive); in experiment [5] it was 21.2% (inactive); in [9], 6.39% (inactive) and 32.8% (inactive); in [10] it was 9.08% (inactive); in experiment [11], 19.5% (inactive). The inhibition of aggregation in experiment [2] is 0% (inactive). The nuclei count in experiment [2] was determined as 99.6%; in experiment [3] it was 122%. In addition, the z-score in [4] (setting [14]) is 0.424; in experiment [4] (setting [15]), 0.978; in experiment [4] (setting [16]), -1.05. The fluorescence slope in experiment [6] was -0.457 (inactive). The NADPH fluorescence slope in experiment [7] is -5.8e-05 (inactive). In addition, in experiment [8], the slope is 0.00471 (inactive).
